NPC1 prom act: activators of NPC1 promoter | Huh7 NPC1 promoter luciferase reporter, 24 h | Potency, µM (titrated, usually from 9.22 µM), actives largely listed as activators | 320,000 compounds, 2.4% hits | AID 485313; note: nearly all actives have a fitted effect of over 60% in size
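Cells: Huh7 expressing luciferase under the NPC1 promoter, 1500/well. Seeded 2 h, compound added, incubated 24 h at 37 °C. Luciferase reagent, 10 min ambient, then luminescence.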
ELG1 repair inh: inhibitors of ELG1-dependent DNA repair in HEK293T cells; HEK293T ELG1-luciferase reporter, luminescence, 16 h; DNA damage induced by 5-fluorouridine; Potency, µM (titrated, usually from 46.1 µM), actives largely listed as inhibitors; 330,000 compounds, 2.3% hits; note: nearly all actives have a fitted effect of over 55% in size
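Quantitative HTS, concentration-response format. 2,000 cells/well co-treated with 5-fluorouridine and compound, 16 hr in 5% CO2 at 37 °C; ONE-Glo luminescence read after 30 min.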
Rab9 prom act: activates the Rab9 promoter. Huh7 Rab9 promoter-luciferase reporter, luminescence, 24 h. Potency, µM (doses to about 9.22 µM), most hits filed as activators. 320,000 compounds, 2.8% hits; note: nearly all actives have a fitted effect of over 60% in size
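Luminescence read-out: Huh7 cells stably expressing Rab9-luciferase, treated 24 h with compound at 37 °C, then lysed with luciferase reagent for 10 min at ambient before reading.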
SMN2 splice enh: increases expression of the SMN2 splice variant; AID 1458; Potency, µM (top dose mostly 46.1 µM), usual class: activators; HEK293 SMN2-luciferase splicing reporter, luminescence, 30-36 h; 210,000 compounds, 2.8% hits; note: nearly all actives have a fitted effect of over 55% in size
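HEK293 cells carry an SMN2 […]–luciferase reporter in which exon 7 inclusion puts luciferase in frame. Cells were plated 10-12 h before compound addition, then incubated 30-36 h at 37C. ONE-Glo luminescence was read; sodium butyrate at 4.5 mM final served as control.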
ELG1 genotox: genotoxicity induction in ELG1-luciferase HEK293T cells; HEK293T ELG1-luciferase reporter, luminescence, 16 h; Potency, µM (highest dose often 46 µM), hits mostly activators; 330,000 compounds, 1.3% hits; AID 504466; note: nearly all actives have a fitted effect of over 60% in size
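Quantitative HTS format in 1536-well plates. HEK293T ELG1-luciferase reporter cells receive test compound and are incubated 16 hr at 37 °C, 5% CO2; ONE-Glo added, 30 min room temperature, then luminescence read.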
FLuc counter: counter-screen for miR-21 project: firefly luciferase inhibitors or activators | P08659 | purified FLuc, Km substrates, luminescence inhibition | Potency, µM (titrated, usually from 57.5 µM), most hits filed as inhibitors | 360,000 compounds, 6.9% hits | AID 588342; note: nearly all actives have a fitted effect of over 55% in size
Target sequence (P08659 whole entry, looked up): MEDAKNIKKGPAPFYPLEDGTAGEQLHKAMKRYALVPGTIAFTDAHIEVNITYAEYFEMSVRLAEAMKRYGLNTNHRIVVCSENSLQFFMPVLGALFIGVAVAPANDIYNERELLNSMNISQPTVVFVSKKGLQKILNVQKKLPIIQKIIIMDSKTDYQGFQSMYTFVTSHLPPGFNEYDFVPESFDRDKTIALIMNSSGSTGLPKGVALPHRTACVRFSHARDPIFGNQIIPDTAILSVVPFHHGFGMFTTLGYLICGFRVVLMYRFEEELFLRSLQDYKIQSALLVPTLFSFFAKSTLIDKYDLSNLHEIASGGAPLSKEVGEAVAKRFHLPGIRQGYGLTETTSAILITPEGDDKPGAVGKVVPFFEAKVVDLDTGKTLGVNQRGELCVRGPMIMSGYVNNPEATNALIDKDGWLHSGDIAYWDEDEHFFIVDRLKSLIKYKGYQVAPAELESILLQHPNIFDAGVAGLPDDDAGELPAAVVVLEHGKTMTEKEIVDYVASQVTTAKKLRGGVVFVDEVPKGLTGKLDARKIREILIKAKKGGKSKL
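Biochemical qHTS of compounds, final roughly 60 µM downward over six points, against 10 nM purified firefly luciferase using Km concentrations of substrates (10 uM D-luciferin, 10 uM ATP) in Tris acetate pH 7.5 buffer; luminescence output.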
Numbers stand for hits; - = inactive; ? = inconclusive; . = no result given; [ ] = dose if it differs, or a comment. Most compounds without a hit are left out; they make up all but 9.2% or so of the library. Calls come from the whole dose curve; as a rule, active = well fitted curve in the direction sought with a large enough effect; inconclusive = small, poorly fitted or top-dose-only effect, or another doubt; inactive = no such curve, though single readings can be large; an effect the other way counts as inactive or inconclusive.

SMILES	NPC1 prom act	ELG1 repair inh	Rab9 prom act	SMN2 splice enh	ELG1 genotox	FLuc counter
CCOC(=O)CN1C(=O)N[C@@H](c2ccco2)C(C(=O)OC)=C1C	.	.	.	-[9.22 µM]	.	.
Cn1nc(C(=O)Nc2nc3ccccc3[nH]2)ccc1=O	?	?	2.24µM	12.6µM	-	16.9µM
OCCC1CN(CC(c2ccccc2)c2ccccc2)CCN1C1CCCC1 (configuration not stated)	-	-	-	.	-	-
CCCN(CC(=O)Nc1ccccc1C)C(=O)C1CCN(c2ncnc3sc(C)c(C)c23)CC1	-	9.2µM	-	.	-	-
Cc1cc(NC(=O)CSc2nnc(-c3ccc4c(c3)OCCO4)o2)no1	?	?	?	7.1µM	?	?
CCCCNc1nnc(SCC(=O)N2CCN(S(=O)(=O)c3ccc4ccccc4c3)CC2)s1	-	23µM	-	-	-	-
Cc1ccc2nc(=O)c(NNc3ccccc3)cnc2c1	?	?	?	17.8µM	?	?
Cc1ccc(-n2ncc3c(NCc4ccccc4)ncnc32)cc1	3.55µM	?	?	.	4.61µM	-
CCOC(=O)c1cnc2ccc(C)cc2c1Sc1ccc(F)cc1	-	-	-	-	-	23.9µM
CCOc1ccc2nc(NS(=O)(=O)c3ccc(NC(C)=O)cc3)sc2c1	-	-	-	-	?	-
CCOC(=O)c1cnc2ccc(C)cc2c1Sc1ccccc1	-	?	-	-	-	?
COc1cc([C@H]2Oc3c(OC)cc(CCCO[C@@H]4O[C@H](CO)[C@@H](O)[C@H](O)[C@H]4O)cc3[C@@H]2CO)ccc1O	-	-	-	.	-	-
Cc1cc(=O)oc2c(C)c(OCC(=O)N3CCN(c4ccc(F)cc4)CC3)ccc12	-	?	-	.	-	-
CCn1c(SCc2ccc(C#N)cc2)nnc1-c1ccc(S(=O)(=O)N2CCCCC2)cc1	-	10.3µM	-	-	-	-
Fc1ccc(-c2cc(-c3cccs3)cc(-c3ccccc3)n2)cc1	-	?	-	.	-	-
Cc1ccnc(NC(=O)c2ccc(S(=O)(=O)NCc3ccco3)cc2)c1	-	-	-	.	-	-
O=C(O)c1ccc2c(c1)-c1cc(C(=O)O)ccc1S2(=O)=O	-	-	-	.	-[9.26 µM]	-
CC(OC(=O)C1CCN(S(=O)(=O)c2ccc(F)cc2)CC1)C(=O)NC1CCCCC1C (configuration not stated)	-	-	-	.	-	-
Cc1nnc(SC(C)C(=O)Nc2ncc(Cl)cc2Cl)n1Cc1ccccc1 (configuration not stated)	-	-	-	-	-	-
Cc1cc(C)cc(NC(=S)/N=C(\N)Nc2nc(C)c3ccccc3n2)c1	-	18µM	-	-	-	-
CNC(=S)N/N=C/c1c(C)nn(-c2ccccc2)c1Cl	-	?	-	?	?	?
CCC(=O)Nc1cc(C(=O)OCC(=O)c2ccccc2)ccc1C	?	?	?	.	?	12µM
Cc1nc(-c2ccccc2)sc1C(=O)CSc1ccc(Br)cc1	-	-	-	-	-	-
CCOc1ccccc1/C=C/C(=O)c1ccc(Cl)cc1	-	?	-	-	-	?
O=C(COc1ccccc1C(=O)c1cnn(-c2ccccc2)c1)Nc1ccccc1	-	?	?	25µM	-	1.5µM
SMILES	NPC1 prom act	ELG1 repair inh	Rab9 prom act	SMN2 splice enh	ELG1 genotox	FLuc counter
CCNC(=O)c1ccc(C23CC4CC(CC(C4)C2)C3)o1	-	-	-	-	-	13µM
CCN(CC)C(=O)c1nc[nH]c1C(=O)N1CCc2ccccc2C1	-	-	-	.	-	-
C=CCC1(Cl)C(=O)C(Cl)=C(N2CCOCC2)C1(OC)OC (configuration not stated)	-	-	-	.	-	-
Cc1ccccc1OCCN1C(=O)C(=O)c2cccc(C)c21	-	-	-	-	-	-
CCc1ccc(S(=O)(=O)c2nnn3c2nc(N(CC)Cc2ccccc2)c2cc(Cl)ccc23)cc1	.	.	.	-	.	-
COc1cc(/C=N/OCC(=O)Nc2cc(C)cc(C)c2)ccc1OCc1ccc(Cl)cc1	?	?	3.2µM	11µM	?	9.5µM

High-throughput results deposited in PubChem BioAssay by National Center for Advancing Translational Sciences (NCATS).
